9 compounds from PubChem BioAssay (NCATS) can be followed below.

SMILES strings stand for the structures. Inconclusive results are not listed. Active and inactive are the calls of the source. Calls come from the whole dose curve; as a rule, active = well fitted inhibition curve with a large enough effect; inconclusive = small, poorly fitted or top-dose-only effect; inactive = flat fitted curve, though single readings scatter.

What all share (assay): qHTS profiling for inhibitors of Plasmodium falciparum proliferation (AID 504749); note: nearly all actives have a fitted effect of over 60% in size
Common to all, as to conditions: P. falciparum in erythrocytes, SYBR Green DNA, 72 h; series mostly up to 28.7 µM
In general terms: Quantitative high-throughput screening tests each substance at several concentrations.

Assay [1] concerns CP329. The method, boiled down: (§1)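 Readout was DNA-dye fluorescence from lysed cultures, ex 485/em 535 nm. Parasitized red cells had grown 72 h with compound; data scaled between 0.29 uM artemisinin and DMSO wells and corrected using vehicle-only plates.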
The subject of assay [2] is CP335. The method, boiled down:
as §1

Assay [3] relates to DFO2036. The method, boiled down:
as §1

Assay [4] concerns DIV17. The method, boiled down:
as §1

In assay [5] the test system is DIV30. The method, boiled down:
as §1

The test system of assay [6] is Dd2. The method, boiled down:
as §1

Assay [7] has as its system ECU. In outline: as §1
In assay [8] the test system is FAB9. The method, boiled down: as §1
Assay [9] deals with GB4. The method, boiled down: as §1
The test system of assay [10] is HB3. The method, boiled down: as §1
Assay [11] concerns ICS. In outline:
as §1

The test system of assay [12] is JCK. The method, boiled down: as §1
The subject of assay [13] is N140. The method, boiled down:
as §1

Assay [14] has as its system P93_24. In outline: as §1
Assay [15] has as its system P94_40. The method, boiled down: as §1
Assay [16] concerns PAD. The method, boiled down: as §1
Assay [17] concerns PC15. In outline: as §1
Assay [18] concerns PC26. In outline:
as §1

In assay [19] the test system is PC49. The method, boiled down: as §1
For assay [20], the system named is DIV14. In outline:
as §1
Potency is the fitted concentration of half-maximal effect.

Regarding `COC(=O)CCC(=O)CN`, the Potency result in [1], in assay [2], in assay [3], in [4], in assay [5] and in [6] was “inactive” in each case. Moreover, the Potency entry in assay [7], in assay [8], in assay [9], in [10], in assay [11] and in assay [12] was “inactive” throughout. In addition, the Potency entry in assay [13], in [14], in [15], in assay [16], in assay [17] and in assay [18] was “inactive” throughout. Moreover, the Potency result in [19] is “inactive”.

Regarding `CN1C(=O)CN2CCc3ccccc3C2c2cc(Cl)ccc21` (configuration not stated), the Potency entry in assay [1], in assay [2], in assay [3], in [6], in assay [8] and in assay [10] was “inactive” in each case. Also, the Potency entry in [12], in assay [15], in assay [17] and in [19] was “inactive” in each case. Moreover, the Potency in assay [4] was 6.01 µM (active).

For `CC(=O)Oc1c(C)cc(OCC(O)CNC(C)C)c(C)c1C` (configuration not stated), the Potency result in assay [1], in assay [2], in assay [3], in assay [20], in assay [4] and in assay [5] was “inactive” in each case. For the same compound, the Potency result in [6], in [7], in assay [8], in [10], in assay [11] and in [12] was “inactive” in each case. Further, the Potency result in assay [13], in [14], in [15], in assay [16], in [17] and in [18] was “inactive” throughout. Further, the Potency entry in assay [19] is “inactive”.

`COC(=O)C1=C(C#N)NC(C)=C(C(=O)OC(C)C)C1c1cccc([N+](=O)[O-])c1` (configuration not stated): the Potency in assay [1] was 15.1 µM (active); in [2], 8.49 µM (active); in [3], 12.6 µM (active); in [20], 7.57 µM (active); in assay [4], 13.5 µM (active); in assay [5], 10.7 µM (active). Besides, the Potency is 12.6 µM (active) in assay [6]; 10 µM (active) in assay [7]; 10 µM (active) in assay [10]; 7.94 µM (active) in assay [11]; 7.94 µM (active) in [13]; 12.6 µM (active) in assay [14]. In addition, the Potency in [16] is 10 µM (active); in assay [17], 10 µM (active); in [18] it was 13.5 µM (active); in assay [19] it was 12.6 µM (active).

With `C[C@]12CCC(=O)C=C1CC[C@@H]1[C@@H]2[C@@H](O)C[C@@]2(C)[C@H]1CC[C@]2(O)C(=O)COP(=O)(O)O`, the Potency result in [1], in assay [2], in assay [3], in assay [20], in assay [4] and in assay [5] was “inactive” throughout. Also, the Potency entry in assay [6], in [7], in assay [8], in [9], in [10] and in assay [11] was “inactive” in each case. The Potency result in assay [12], in [13], in [15], in assay [16], in assay [17] and in assay [18] was “inactive” throughout. Moreover, the Potency result in assay [19] was “inactive”.

Take `IC(I)I`: the Potency result in assay [1], in assay [2], in assay [3], in [4], in assay [5] and in [6] was “inactive” throughout. The Potency result in assay [7], in [8], in [9], in [10], in [11] and in [12] was “inactive” throughout. For the same compound, the Potency entry in assay [13], in assay [14], in [15], in assay [16], in [17] and in [18] was “inactive” each time. In addition, the Potency entry in [19] was “inactive”.

With `C[C@H]1C[C@H]2[C@@H]3CCC4=CC(=O)C=C[C@]4(C)[C@@]3(F)[C@@H](O)C[C@]2(C)[C@@]1(O)C(=O)CO`, the Potency entry in assay [1], in assay [2], in [3], in assay [20], in assay [4] and in assay [5] was “inactive” in each case. Besides, the Potency entry in assay [6], in assay [7], in [8], in assay [9], in [10] and in assay [11] was “inactive” in each case. In addition, the Potency entry in assay [12], in assay [13], in [14], in assay [15], in assay [16] and in [17] was “inactive” throughout. The Potency result in assay [18] and in [19] was “inactive” each time.

Regarding `C#C[C@]1(O)CC[C@H]2[C@@H]3CCC4=CCCC[C@@H]4[C@H]3C(=C)C[C@@]21CC`, the Potency entry in [1], in assay [20], in assay [4], in [5], in assay [6] and in assay [8] was “inactive” throughout. Moreover, the Potency result in assay [9], in assay [10], in assay [12], in assay [17] and in assay [18] was “inactive” in each case. In addition, in assay [11], the Potency is 10 µM (active).

In the case of `CC(=O)Oc1cc(C)c(OC(C)=O)c2ccccc12`, the Potency in [20] is 6.01 µM (active); in assay [4] it was 6.75 µM (active); in assay [9], 7.57 µM (active); in assay [11] it was 6.31 µM (active); in [14] it was 7.94 µM (active); in [17], 4.47 µM (active). For the same compound, the Potency in [18] is 7.57 µM (active).
